# Experimental data as given in PubChem BioAssay (Tox21).
# A number with no mark means an inactive call. Inconclusive results are not listed. Where a call stands in place of a potency, no number is given. Active and inactive are the calls of the source. Unless noted, calls follow the shape of the dose curve; as a rule, active = well fitted curve in the direction sought with a large enough effect in the repeat runs; inconclusive = weak or mixed curves; inactive = no such curve, though single readings can be large; an effect the other way counts as inactive or inconclusive.
# How the values were obtained:
# [1] = target: Thyrotropin receptor (Homo sapiens) (UniProt P16473); experiment: qHTS assay to identify small molecule agonists of the thyroid stimulating hormone receptor (TSHR) signaling pathway (AID 1224843; calls by dose curve; also: nearly all actives have a fitted effect of over 45% in size)
# In short: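 Agonist-mode screen: TSHR HEK293 cells received test chemicals for half an hour at room temperature, then HTRF cAMP detection reagents for one hour prior to fluorescence measurement. Each chemical ran as a 15-concentration series, triplicated.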
# [2] = qHTS assay to identify small molecule agonists of the hypoxia (HIF-1) signaling pathway - cell viability counter screen (AID 1224844; calls by dose curve; also: nearly all actives have a fitted effect of over 50% in size)
# In short: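 Cytotoxicity was measured in parallel with the HRE-driven beta-lactamase readout: after 17 hrs of compound exposure at 37C, HRE-bla ME-180 cells received CellTiter-Glo and luminescence was recorded 30 min later.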
# [3] = qHTS assay to identify small molecule agonists of the hypoxia (HIF-1) signaling pathway (AID 1224846; active = well fitted activation curve with a large enough effect in the signal ratio in the repeat runs, not every such curve was filed as active; the % refers to the signal ratio)
# In short: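 Compounds from the Tox21 10K library, dissolved in DMSO, are tested for induction of a hypoxia response element–controlled beta-lactamase reporter in ME-180 cells. Exposure lasts 17 hrs at 37C after a 5 hr settling period, followed by CCF4-AM FRET substrate.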
# [4] = qHTS assay to identify small molecule agonists of H2AX - cell viability counter screen (AID 1224847; calls by dose curve;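 also: wild-type CHO-K1 cells; top concentration of the series differs between compounds; nearly all actives have a fitted effect of over 30% in size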)
# In short: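 For this counter screen, overnight-attached CHO-K1 cells received test compounds (15 concentrations, 0.76% DMSO final); 3 hr later at 37C, CellTiter-Glo reagent was added and luminescence recorded after 30 min at room temperature.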
# [5] = qHTS assay to identify small molecule antagonists of the estrogen related receptor (ERR) signaling pathway from Tox21 library (AID 1224848); also: nearly all actives have a fitted effect of over 50% in size
# In short: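 Quantitative high-throughput format: ERR reporter cells (2,000/well) pre-incubated 6 h, treated 18 h at 37 C with compounds in DMSO alongside positive and negative controls, then read by ONE-Glo luminescence.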
# [6] = qHTS assay to identify small molecule agonists of the estrogen related receptor (ERR) signaling pathway from Tox21 library (AID 1224849; calls by dose curve; also: nearly all actives have a fitted effect of over 15% in size); conditions: ERR reporter cell line, ONE-Glo luciferase, 18 h; at 92.4 µM (top of the series) unless noted
# In short: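 Cells carrying the ERR reporter were plated and allowed to settle for 6 h, exposed to library compounds for 18 h at 37 C, then lysed with ONE-Glo and luminescence measured.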
# [7] = qHTS RealTime-Glo MT Cell Viability Assay in HepG2 cells - 24 hour (AID 1224867); also: nearly all actives have a fitted effect of over 50% in size
# In short: (§1)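 Viability was tracked continuously by NanoLuc luminescence from prosubstrate reduced by living HepG2 cells, at successive time points over 40 h of compound exposure. Cells with reagent were preincubated 5 h at 37 °C before compound addition.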
# [8] = qHTS RealTime-Glo MT Cell Viability Assay in HEK293 cells - 32 hour (AID 1224868); also: top concentration of the series differs between compounds; nearly all actives have a fitted effect of over 50% in size
# In short: (§2)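 Viability tracked continuously by luminescence as live cells reduce a prosubstrate for NanoLuc; HEK293 cells preincubated 5 h, compound-treated at 37 C, and read at 0, 8, 16, 24, 32 and 40 h.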
# [9] = A CellTox Green Cytotoxicity Assay to monitor cytotoxicity in HEK293 cells - 0 hour (AID 1224869); also: nearly all actives have a fitted effect of over 50% in size; also: potency is read from the fitted curve at half-maximal effect
# In short: (§3)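 Cells (HEK293, 600/well) and dye reagent are dispensed together. After 5 h at 37 C, 23 nL compound is pinned in. Plates stay at 37 C for 40 h with fluorescence read at 0h, 8h, 16h, 24h, 32h and 40h.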
# [10] = qHTS RealTime-Glo MT Cell Viability Assay in HepG2 cells - 40 hour (AID 1224870); also: nearly all actives have a fitted effect of over 50% in size
# In short: (§4)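 HepG2 cells (600/well) mixed with RealTime-Glo MT reagent, settled 5 h at 37 C/5% CO2 before compound addition. Nonlytic NanoLuc luminescence from viable-cell prosubstrate reduction read repeatedly during 40 h treatment at 37 C.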
# [11] = A CellTox Green Cytotoxicity Assay to monitor cytotoxicity in HEK293 cells - 40 hour (AID 1224871); also: nearly all actives have a fitted effect of over 45% in size; also: potency is read from the fitted curve at half-maximal effect
# In short: as §3
# [12] = qHTS RealTime-Glo MT Cell Viability Assay in HEK293 cells - 16 hour (AID 1224872)
# In short: as §2
# [13] = qHTS RealTime-Glo MT Cell Viability Assay in HepG2 cells - 8 hour (AID 1224873); also: nearly all actives have a fitted effect of over 55% in size
# In short: as §4
# [14] = qHTS RealTime-Glo MT Cell Viability Assay in HEK293 cells - 40 hour (AID 1224874); conditions: RealTime-Glo luminescence; max response: hits give low values; also: nearly all actives have a fitted effect of over 50% in size
# In short: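 Real-time viability in HEK293: signal arises when living cells convert a prosubstrate for NanoLuc in the medium, so luminescence tracks viable cell number. Compound (23 nL, DMSO) added 5 h post-seeding; kinetic reads at 0–40 h, 37 C.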
# [15] = A CellTox Green Cytotoxicity Assay to monitor cytotoxicity in HEK293 cells - 24 hour (AID 1224875); also: nearly all actives have a fitted effect of over 45% in size
# In short: as §3
# [16] = qHTS RealTime-Glo MT Cell Viability Assay in HepG2 cells - 32 hour (AID 1224877); also: nearly all actives have a fitted effect of over 55% in size
# In short: as §1
# [17] = A CellTox Green Cytotoxicity Assay to monitor cytotoxicity in HepG2 cells - 24 hour (AID 1224878); also: nearly all actives have a fitted effect of over 45% in size; also: potency is read from the fitted curve at half-maximal effect
# In short: (§5)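 Cells and non-lytic dye reagent are dispensed together (600 HepG2 cells/well) and incubated 5 h before DMSO compound transfer. Kinetic fluorescence is then recorded in the same wells during 40 h at 37 C.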
# [18] = A CellTox Green Cytotoxicity Assay to monitor cytotoxicity in HepG2 cells - 40 hour (AID 1224879); also: nearly all actives have a fitted effect of over 40% in size; also: potency is read from the fitted curve at half-maximal effect
# In short: as §5
# [19] = A CellTox Green Cytotoxicity Assay to monitor cytotoxicity in HepG2 cells - 16 hour (AID 1224876); also: nearly all actives have a fitted effect of over 45% in size; also: potency is read from the fitted curve at half-maximal effect
# In short: as §5
# Sequence of Thyrotropin receptor (Homo sapiens) (P16473 whole entry, looked up): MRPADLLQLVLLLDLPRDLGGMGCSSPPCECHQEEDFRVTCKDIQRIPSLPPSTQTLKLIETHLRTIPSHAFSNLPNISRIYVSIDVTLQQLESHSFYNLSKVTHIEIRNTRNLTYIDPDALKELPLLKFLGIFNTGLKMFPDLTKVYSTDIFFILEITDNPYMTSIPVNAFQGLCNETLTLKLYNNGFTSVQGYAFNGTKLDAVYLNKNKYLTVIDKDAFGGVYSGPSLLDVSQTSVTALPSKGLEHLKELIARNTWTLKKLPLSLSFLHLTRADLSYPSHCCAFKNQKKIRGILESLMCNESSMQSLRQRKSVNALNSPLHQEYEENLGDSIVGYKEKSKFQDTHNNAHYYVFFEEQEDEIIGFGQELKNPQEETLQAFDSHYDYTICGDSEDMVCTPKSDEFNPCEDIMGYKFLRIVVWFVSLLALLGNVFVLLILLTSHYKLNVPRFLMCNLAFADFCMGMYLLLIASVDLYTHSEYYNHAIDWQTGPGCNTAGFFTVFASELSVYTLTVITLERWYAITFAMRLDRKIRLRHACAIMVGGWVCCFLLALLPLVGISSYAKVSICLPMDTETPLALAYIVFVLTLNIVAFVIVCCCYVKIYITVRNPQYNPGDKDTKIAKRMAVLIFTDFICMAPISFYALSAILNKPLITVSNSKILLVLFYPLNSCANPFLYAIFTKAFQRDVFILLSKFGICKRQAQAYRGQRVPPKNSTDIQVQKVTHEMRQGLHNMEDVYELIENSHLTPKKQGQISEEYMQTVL
Structure (SMILES),Potency [1],Potency [2],outcome [3],Potency [4],Potency [5],"activity change, positive = activation [6]",Potency [7],Potency [8],Potency [9],Potency [10],Potency [11],Potency [12],Potency [13],max response [14],Potency [15],Potency [16],Potency [17],Potency [18],Potency [19]
COC(=O)NN,inactive,inactive,inactive,inactive,inactive,-24.9%,inactive,inactive,inactive,inactive,inactive,inactive,inactive,1.74%,inactive,inactive,inactive,inactive,
Cc1cccc(C)c1NC(=O)C(C)N (stereo not given),inactive,inactive,,inactive,inactive,,inactive,inactive,21.3 µM (active),inactive,19 µM (active),inactive,inactive,,,inactive,21.3 µM (active),23.9 µM (active),21.3 µM (active)
Brc1c(NC2=NCCN2)ccc2nccnc12,inactive,inactive,,inactive,inactive,3.51% [at 42.5 µM],inactive,inactive,inactive,inactive,inactive,inactive,inactive,-1.41%,inactive,inactive,inactive,inactive,inactive
CC(C)(O)C#CC(C)(C)O,inactive,inactive,inactive,inactive,inactive,4.8%,inactive,inactive,inactive,inactive,inactive,inactive,inactive,4.69%,inactive,,inactive,inactive,inactive
C[C@@H]1CCN(C(=O)[C@H](CCCN=C(N)N)NS(=O)(=O)c2cccc3c2NC[C@H](C)C3)[C@@H](C(=O)O)C1,inactive,inactive,inactive,inactive,inactive,,inactive,inactive,inactive,inactive,inactive,inactive,inactive,4.96%,inactive,inactive,inactive,inactive,inactive
COC(=O)c1cc(C(=O)OC)cc(S(=O)(=O)O)c1,inactive,inactive,inactive,inactive,inactive,,inactive,inactive,inactive,inactive,inactive,inactive,inactive,-1.13%,inactive,inactive,inactive,inactive,inactive
